# Laboratory results taken from article PMC7819943, “Rice protein-binding microarrays: a tool to detect cis-acting elements near promoter regions in rice”.
# In all, about 39,000 sequences were measured (“fluorescence intensity (a.u.)”: median about 4,300, highest 2% from about 39,000 on). This is one part of a sample in which the highest values are shown more often than they occur.
# Molecular target: T1, OsSMF1 (Oryza sativa, UniProt Q6ZLB0 1-436)
# T1 sequence: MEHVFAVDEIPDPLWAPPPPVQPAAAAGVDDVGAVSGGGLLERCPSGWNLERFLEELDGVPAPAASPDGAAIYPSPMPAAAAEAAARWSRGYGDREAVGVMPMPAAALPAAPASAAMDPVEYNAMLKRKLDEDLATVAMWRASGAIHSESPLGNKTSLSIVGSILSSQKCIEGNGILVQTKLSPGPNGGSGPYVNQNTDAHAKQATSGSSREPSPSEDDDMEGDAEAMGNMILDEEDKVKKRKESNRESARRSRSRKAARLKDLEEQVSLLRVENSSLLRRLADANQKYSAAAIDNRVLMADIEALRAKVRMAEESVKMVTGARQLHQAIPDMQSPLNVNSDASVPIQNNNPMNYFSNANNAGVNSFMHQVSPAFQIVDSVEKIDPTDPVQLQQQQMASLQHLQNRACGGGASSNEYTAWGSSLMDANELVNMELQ
# Test: protein-binding microarray (RPBM); PBS, 2% BSA, 51.3 ng/ul salmon testes DNA, 50 uM zinc acetate, 200 nM TF, 25 C, 1 h; high values mean tight binding
# Conditions: protein: recombinant; tags: N-terminal polyhistidine and DsRed monomer fusion (pET32a); chain copies: 2; label: CyDye5-dUTP incorporated in the synthesized complementary strand; 3' TTTTT single-stranded linker to array surface; dsDNA, one strand shown
# Method in brief: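 The binding signal is fluorescence intensity per feature, in arbitrary units, read on an Axon 4000B scanner. Polyhistidine- and DsRed-tagged transcription factors (N-terminal fusions) from E. coli BL21-CodonPlus were purified on Ni–NTA and applied at 200 nM for 1 h at 25 °C to a double-stranded, BSA-blocked custom Agilent array in buffer with 50 µM zinc acetate.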
row,Sequence,binding signal
1,GCCACTTGCCCAGGTCACGCACACATTATTGAGCGAGCGACGGAGTCACCTAGTGCAG,4590 fluorescence intensity (a.u.)
2,GGCGCTGATGTCATGCTGACGTCAGTGCCTGATTTTGCTCCGGAGTCACCTAGTGCAG,56100 fluorescence intensity (a.u.)
3,GGAGCGCGGACTCGCCGGCCAGCCGCGTCACGCGCTGGCGCGGAGTCACCTAGTGCAG,6650 fluorescence intensity (a.u.)
4,CATAACAACCACTAAAACATTATGAATATTTTGTACATACCGGAGTCACCTAGTGCAG,22800 fluorescence intensity (a.u.)
5,ATCGTGTGACGACGTCTCGTCTCGTCTCCCTCTCCCGACCCGGAGTCACCTAGTGCAG,3260 fluorescence intensity (a.u.)
6,CAGATATTATATTACGTAACATCTTCGTCAAGCTTACAATCGGAGTCACCTAGTGCAG,3850 fluorescence intensity (a.u.)
7,AATCCGCCGAGGGACTTATTGTGACCGGTTTTGATTAGTTCGGAGTCACCTAGTGCAG,19600 fluorescence intensity (a.u.)
8,TCAATAATGTGTGCGTGACCTGGGCAAGTGGCGGTAGCAACGGAGTCACCTAGTGCAG,3540 fluorescence intensity (a.u.)
9,CCGAGGCCCAATAAATTATGGGGTTGGCTCCAATAAATTACGGAGTCACCTAGTGCAG,3940 fluorescence intensity (a.u.)
10,GTTAATCTCAATAAAATACTTAGCTCCATAAATAATTTTGCGGAGTCACCTAGTGCAG,36700 fluorescence intensity (a.u.)
11,CAGGCTACAGGGCATTTGTGTCATTTTGCAAGAAGGCATACGGAGTCACCTAGTGCAG,3380 fluorescence intensity (a.u.)
12,CGCCCGAGAGCGAACGGCCGTCTGCCACGTCACTTTCGCCCGGAGTCACCTAGTGCAG,29100 fluorescence intensity (a.u.)
13,ACACAGATCTGCAACCAAAACAAATGCAACACTAAACACCCGGAGTCACCTAGTGCAG,26100 fluorescence intensity (a.u.)
14,GTTGGAACAATTAATGTGCTGCAGGCAATAACAATCCAGTCGGAGTCACCTAGTGCAG,48700 fluorescence intensity (a.u.)
15,AGTGCTTTATTTTGCTGATTCATTGTTAAAATTGCCTCTACGGAGTCACCTAGTGCAG,5500 fluorescence intensity (a.u.)
16,TTGCTAGTTGGTACAAAGTAAGCATGCAACACTTGTATGCCGGAGTCACCTAGTGCAG,42200 fluorescence intensity (a.u.)
17,AAATCAGGAAATGAAAAGCTAGGGTTTTAGGTATTGTAATCGGAGTCACCTAGTGCAG,40800 fluorescence intensity (a.u.)
18,CTAACCACGCCCGCCACGTACGCCGCCTCTGGGACCCCGACGGAGTCACCTAGTGCAG,5440 fluorescence intensity (a.u.)
19,CATGGTGATGATGGCGGCGGGCGTCCGTCAGCGCCCGCACCGGAGTCACCTAGTGCAG,5860 fluorescence intensity (a.u.)

row,Sequence,binding signal
1,TGTGACACATGTTACACATAATTATTATGTGAGTGGTAAACGGAGTCACCTAGTGCAG,4020 fluorescence intensity (a.u.)
2,GATATCATGTAGGAGTAGTAGTTGTTATGTGTGTGGGCTACGGAGTCACCTAGTGCAG,13000 fluorescence intensity (a.u.)
3,GAATACCAAGAACGACGTCATACAAGACTGACGTGCGGTCCGGAGTCACCTAGTGCAG,5690 fluorescence intensity (a.u.)
4,AAACGATGACTGTTAAATAGGGATTAAAAGGAAAGGATGGCGGAGTCACCTAGTGCAG,41200 fluorescence intensity (a.u.)
5,CACCAAACCCCAACCCACCTCCAGGTCATCCACCCACATCCGGAGTCACCTAGTGCAG,3900 fluorescence intensity (a.u.)
6,CCCTTCCGGCTTCCACGCGTCGGGAACCGAAGTCCAAACCCGGAGTCACCTAGTGCAG,3360 fluorescence intensity (a.u.)
7,AGATCCCGAATTCGTGCCACGTGATCTGCCGTCGTGTATTCGGAGTCACCTAGTGCAG,6050 fluorescence intensity (a.u.)
8,GTGCGTTGTGTGGTTGGTTGGTCAGTGTCTGGGTGGTCACCGGAGTCACCTAGTGCAG,26000 fluorescence intensity (a.u.)
9,AGGAATGCATTTGTGGTGGGTGCAGGTGCGCGGGTGGCGACGGAGTCACCTAGTGCAG,3340 fluorescence intensity (a.u.)
10,CACTCCAGAACCAAACGTTTGATGACTCTCTGCTTTTGCGCGGAGTCACCTAGTGCAG,4570 fluorescence intensity (a.u.)
11,CCAAAGCTGCGCAGCACCCTGAACGGCACCACACCACGGACGGAGTCACCTAGTGCAG,57400 fluorescence intensity (a.u.)
12,GGGGTGAAAATGAATTAGATGCCACGTGCAGGTTCGCATGCGGAGTCACCTAGTGCAG,10000 fluorescence intensity (a.u.)
13,TCCCGCCACAAGCAACCAAGAAATCAAGAAACCGTTTCAGCGGAGTCACCTAGTGCAG,19600 fluorescence intensity (a.u.)
14,CAAATACTACATCACACAGGTCAGCAGAAATTTCACTCTTCGGAGTCACCTAGTGCAG,4100 fluorescence intensity (a.u.)
15,GCTAATTTGACTCGGTTTTCATCTGACGTGGCATTGACGTCGGAGTCACCTAGTGCAG,41400 fluorescence intensity (a.u.)
16,AGTTGGCGTGGATGGCCACGATTCTGGACCCGGGGTTGCCCGGAGTCACCTAGTGCAG,3600 fluorescence intensity (a.u.)
17,TGGGTCCCACGCAATAGTGGACCTGATGAATTGCAGGATTCGGAGTCACCTAGTGCAG,41100 fluorescence intensity (a.u.)
18,GGCCGCTGATCTACGTGGCGGCAGTTCGGTACAGGTGGTGCGGAGTCACCTAGTGCAG,10500 fluorescence intensity (a.u.)
